Screens as filed in PubChem.
Only some compounds are listed: those with a hit (about 3.2% of all), similar ones and a draw of the others.
SSB-PriA inh: inhibitors of Klebsiella pneumoniae PriA binding to SSB C-terminal tail | AlphaScreen SSBct-PriA binding, biotinylated peptide | inhibition, % at 33 µM | 430,000 tested, 0.6% active | AID 1272365; in the data active = inhibition mostly above about 37%, no sharp cut-off; inactive = mostly below about 20%
GDH-TPI counter-1: GDH-TPI coupled enzyme inhibition counter-screen; GDH-TPI coupled enzyme counterscreen, NADH absorbance; inhibition, % at 4.8 µM; 360,000 tested, 1.2% active; AID 588335; in the data active = inhibition above about 30%
UGM FP inh: inhibitors of M. tuberculosis UDP-galactopyranose mutase. P9WIQ1. purified UGM, fluorescence polarization probe displacement. inhibition, % at 10 µM. 320,000 tested, 0.06% active. AID 504406; in the data active = inhibition above about 10%, passing the limit was not always enough
Mtb FBA inh: inhibitors of M. tuberculosis fructose-bisphosphate aldolase; AID 588726; purified M. tuberculosis FBA, fluorescence read-out; inhibition, % at 1 µM; 360,000 tested, 2.3% active; P9WQA3
Rv3671c inh: inhibits the M. tuberculosis serine protease Rv3671c; AID 2606; inhibition, % at 5.96 µM; P9WHR9; 320,000 tested, 0.048% active; in the data active = inhibition above about 38%;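 note: extracellular domain of Rv3671c used as enzyme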
Target sequence (P9WHR9 whole entry, looked up, the tested form may be a part): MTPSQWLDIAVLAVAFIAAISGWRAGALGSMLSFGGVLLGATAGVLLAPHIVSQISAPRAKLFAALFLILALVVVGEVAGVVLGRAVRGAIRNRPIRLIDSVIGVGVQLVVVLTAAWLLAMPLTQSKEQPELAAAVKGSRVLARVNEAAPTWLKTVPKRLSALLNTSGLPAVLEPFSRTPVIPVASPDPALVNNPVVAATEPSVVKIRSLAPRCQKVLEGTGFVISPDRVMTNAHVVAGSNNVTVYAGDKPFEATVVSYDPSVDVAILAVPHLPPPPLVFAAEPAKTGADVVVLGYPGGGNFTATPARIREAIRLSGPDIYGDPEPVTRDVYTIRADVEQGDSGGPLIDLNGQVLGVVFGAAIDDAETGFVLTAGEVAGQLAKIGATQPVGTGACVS
Mtb betalactam: beta-lactam sensitization of Mtb H37Rv; M. tuberculosis H37Rv growth with meropenem, percent inhibition; inhibition, % at 25 µM; 330,000 tested, 0.27% active; call rule not given here;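 note: growth measured after seven days incubation then overnight dye step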
Mtb FBA confirm: Mtb FBA inhibition, confirmed; 5,600 tested, 78% active; purified M. tuberculosis FBA, fluorescence read-out; shares compounds with Mtb FBA inh; inhibition, % at 1 µM; AID 651616
GDH-TPI counter-2: GDH-TPI inhibition counter-screen for FBA inhibitors. inhibition, % at 1 µM. GDH-TPI coupled enzyme counterscreen, fluorescence. 5,600 tested, 81% active. AID 652141. shares compounds with Mtb FBA inh; in the data active = inhibition above about 10%
Hits are given with their value. Cut-off read from the data, not from the text of the source, unless noted: active = inhibition above about 27%; inactive = the rest.

O=C(c1cccc(NS(=O)(=O)c2cccc(F)c2)c1)N1CCOCC1 was read as SSB-PriA inh inactive.
For Cc1nc(Nc2ccncc2)c2oc3ccccc3c2n1 the results were SSB-PriA inh inactive, GDH-TPI counter-1 33, UGM FP inh inactive, Mtb FBA inh 35, Rv3671c inh inactive, Mtb betalactam inactive, Mtb FBA confirm 161 and GDH-TPI counter-2 136.
Screening CC(C)Oc1ncccc1CNC(=O)c1ncc(-c2ccccc2)o1 returned SSB-PriA inh inactive.
`C=CCOc1ccc(C=NNC(=O)CN2CCOCC2)cc1OCC` gave SSB-PriA inh inactive.
Screening C[C@H](CO)N1C[C@H](C)[C@@H](CN(C)C(=O)NC2CCCCC2)Oc2ccc(NC(=O)CCC(F)(F)F)cc2C1=O returned SSB-PriA inh inactive, GDH-TPI counter-1 inactive, UGM FP inh inactive, Mtb FBA inh 76, Rv3671c inh inactive, Mtb betalactam inactive, Mtb FBA confirm inactive and GDH-TPI counter-2 inactive.
Cc1cc(=O)oc2c(C)c(OCC(=O)N3CCN(C(=O)C4COc5ccccc5O4)CC3)ccc12 (stereo not drawn) was read as SSB-PriA inh inactive, GDH-TPI counter-1 inactive, UGM FP inh inactive, Mtb FBA inh 32.2, Rv3671c inh inactive, Mtb betalactam inactive, Mtb FBA confirm 135.8 and GDH-TPI counter-2 118.2.
For CCOc1ccc(N(CC(=O)Nc2c(C)cccc2C)S(=O)(=O)c2c(C)[nH]c(=O)[nH]c2=O)cc1 the results were SSB-PriA inh inactive, GDH-TPI counter-1 inactive, UGM FP inh inactive, Mtb FBA inh 91, Rv3671c inh inactive, Mtb betalactam inactive, Mtb FBA confirm 85 and GDH-TPI counter-2 53.
Screening C#CCOC(=O)CCCN1C(=O)c2cccc3cccc(c23)C1=O returned GDH-TPI counter-1 inactive, Mtb FBA inh 32, Mtb FBA confirm 156 and GDH-TPI counter-2 121.
For O=C1c2ccccc2NC(c2ccccn2)N1c1ccc(Cl)cc1 (stereo not drawn) the results were SSB-PriA inh inactive, GDH-TPI counter-1 inactive, UGM FP inh inactive, Mtb FBA inh inactive, Rv3671c inh inactive and Mtb betalactam inactive.
CCN(CC)CCCNc1cc2n(c(=O)n1)CCc1cc(OC)c(OC)cc1-2 was read as SSB-PriA inh inactive, GDH-TPI counter-1 inactive, UGM FP inh inactive, Mtb FBA inh 41, Rv3671c inh inactive, Mtb betalactam inactive, Mtb FBA confirm inactive and GDH-TPI counter-2 inactive.
For CCCCn1c(=NC(=O)c2ccc3c(c2)OCO3)c(C#N)cc2c(=O)n3cccc(C)c3nc21 the results were SSB-PriA inh inactive, GDH-TPI counter-1 inactive, UGM FP inh inactive, Mtb FBA inh 77, Rv3671c inh inactive, Mtb betalactam inactive, Mtb FBA confirm active and GDH-TPI counter-2 active.
`Cc1nc2sc(C)c(C)n2c(=O)c1NC(=O)c1ccccn1` gave SSB-PriA inh inactive.
Screening CC(C)(C)c1csc(NC(=O)c2ccccc2O)n1 returned SSB-PriA inh inactive, GDH-TPI counter-1 inactive, UGM FP inh inactive, Mtb FBA inh 37, Rv3671c inh inactive, Mtb betalactam inactive, Mtb FBA confirm 43 and GDH-TPI counter-2 36.
CC(C)C(=O)Nc1cccc(-c2cn3ccccc3n2)c1 was read as SSB-PriA inh inactive, GDH-TPI counter-1 inactive, UGM FP inh inactive, Mtb FBA inh inactive, Rv3671c inh inactive and Mtb betalactam inactive.
Screening Cc1cc(C=O)c(C)n1-c1ccc(N2CCOCC2)cc1 returned SSB-PriA inh inactive, GDH-TPI counter-1 inactive, UGM FP inh inactive, Mtb FBA inh 54, Rv3671c inh inactive, Mtb betalactam inactive, Mtb FBA confirm active and GDH-TPI counter-2 active.
O=C(CCc1ccccc1)NNC(=O)c1cc(Cl)ccc1O was read as SSB-PriA inh inactive, GDH-TPI counter-1 inactive, UGM FP inh inactive, Mtb FBA inh 35, Rv3671c inh inactive, Mtb betalactam inactive, Mtb FBA confirm inactive and GDH-TPI counter-2 inactive.
`Nc1ncnc2c(C3OC(CO)C(O)C3O)scc12` (stereo not drawn) gave SSB-PriA inh inactive, GDH-TPI counter-1 inactive, Mtb FBA inh 74, Mtb FBA confirm 180 and GDH-TPI counter-2 119.
Screening CCCCN(C)C(=O)c1cc2cc3ccc(OC)cc3nc2o1 returned SSB-PriA inh inactive, GDH-TPI counter-1 inactive, UGM FP inh inactive, Mtb FBA inh 78.0, Rv3671c inh inactive, Mtb betalactam inactive, Mtb FBA confirm inactive and GDH-TPI counter-2 inactive.
For CCOc1ccccc1/C=C/c1nc2ccccc2[nH]c1=O the results were SSB-PriA inh inactive, GDH-TPI counter-1 inactive, UGM FP inh inactive, Mtb FBA inh 43.3, Mtb betalactam inactive, Mtb FBA confirm inactive and GDH-TPI counter-2 inactive.
Screening O=C(COc1ccc(F)cc1)NN=Cc1cccc2cccnc12 returned SSB-PriA inh inactive.
Screening O=C(Nc1ccccc1)Nc1nnc(/C=C/c2ccccc2Cl)s1 returned SSB-PriA inh inactive, GDH-TPI counter-1 inactive, UGM FP inh inactive, Mtb FBA inh inactive, Rv3671c inh inactive and Mtb betalactam inactive.
Cn1cc(-c2nc3ccccc3[nH]2)c2ccccc21 was read as SSB-PriA inh inactive, GDH-TPI counter-1 inactive, UGM FP inh inactive, Mtb FBA inh 43.9, Rv3671c inh inactive, Mtb betalactam inactive, Mtb FBA confirm inactive and GDH-TPI counter-2 inactive.
For CCCOc1ccc2c(CC)cc(=O)oc2c1C the results were SSB-PriA inh inactive, GDH-TPI counter-1 inactive, UGM FP inh inactive, Mtb FBA inh 34.6, Rv3671c inh inactive, Mtb betalactam inactive, Mtb FBA confirm 92.0 and GDH-TPI counter-2 79.9.
`CCN(C(=O)c1cc2c(=O)n3cccc(C)c3nc2s1)C1CCCCC1` gave SSB-PriA inh inactive, GDH-TPI counter-1 inactive, UGM FP inh inactive, Mtb FBA inh inactive, Rv3671c inh inactive and Mtb betalactam inactive.
Screening COc1nn(C)cc1C(=O)NCC1CCN(C(=O)c2ccoc2)CC1 returned SSB-PriA inh inactive.
O=C(COc1coc(CN2CCc3ccccc32)cc1=O)OCc1ccccc1 was read as SSB-PriA inh inactive.
`Cc1ccc2nc(-c3ccc(NC(=S)NCC(C)(C)CN(C)C)cc3)sc2c1` gave SSB-PriA inh inactive, GDH-TPI counter-1 inactive, Mtb FBA inh 77, Mtb FBA confirm 69 and GDH-TPI counter-2 53.
`CCOc1ccc(-c2cc(C(=O)N3CCC(C)CC3)c3ccccc3n2)cc1` gave SSB-PriA inh inactive, GDH-TPI counter-1 inactive, UGM FP inh inactive, Mtb FBA inh inactive, Rv3671c inh inactive and Mtb betalactam inactive.
